An excerpt weighted towards active compounds, which were near 1.2% of everything screened.
S-ASM inh = human S-ASM enzyme inhibition | Potency, µM (titrated, usually from 57.5 µM), without a hit: top-dose activity change, negative = inhibition, most hits filed as inhibitors | AID 504937 | P17405 | placental ASM, HMU-PC fluorogenic substrate, 60 min | hit rate 0.006% among 340,000; further: potency means the concentration at half of the fitted maximal effect
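Human placenta-derived ASM enzyme was preincubated with compound for 10 minutes at room temperature, then given fluorogenic substrate HMU-PC0 (9 uM final) for 60 minutes at 37 °C; a pH 10 stop preceded fluorescence reading at Ex 386/Em 447 nm.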
Anesthetic bind = candidate novel general anesthetic via apoferritin binding; P02791; apoferritin/1-aminoanthracene competitive binding, fluorescence; Potency, µM (doses to about 77.5 µM), for inactives: at the top dose activity change, negative = displacement, usual class: inhibitors; hit rate 0.074% among 350,000; further: potency means the concentration at half of the fitted maximal effect; on the % scale 0 is the no-effect control and ±100 the full control effect; nearly all actives have a fitted effect of over 20% in size
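In PBS, apoferritin at 10 uM is loaded with 1-AMA from a 50% saturated solution. After 10 min of compound exposure at ambient temperature, reduced 535 nm fluorescence indicates probe displacement.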
BRCA1 expr up = increases BRCA1 expression. MCF7-BRCA1-FFLuc reporter, luminescence, 48 h; response scale: scaled: vehicle 0%, 10 µM genistein 100%. Potency, µM (top dose mostly 46.1 µM), for inactives: at the highest dose activation, most hits filed as activators. hit rate 1.1% among 380,000; further: potency means the concentration at half of the fitted maximal effect; nearly all actives have a fitted effect of over 80% in size
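MCF7-BRCA1-FFLuc, 2000 cells/well; 2 h attach, 37 °C/5% CO2; compound 48 h; luciferase substrate 15 min; luminescence end-point. Norm. to genistein 10 microM max activation and DMSO; concentration-response curves fitted.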
PTAP TSG101 blk = blocks PTAP/TSG101 interaction to inhibit HIV-1 budding. Q99816. Fluorescence polarization, FITC-PTAP peptide / Tsg101 binding. Potency, µM (titrated, usually from 115 µM), without a hit: at the highest dose activity change, negative = inhibition, usual class: inhibitors. 340,000 tested, under 10 active. AID 493005; active means well fitted inhibition curve with a large enough effect in the main read-out, with a control signal flat, not every such curve was filed as active; inconclusive means small, poorly fitted or top-dose-only effect, or effect the other way, or a change in a side signal; inactive means no such curve, though single readings can be large or run the other way; further: potency means the concentration at half of the fitted maximal effect; % of control where 0% means no effect
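Steps: Tsg101 binding domain dispensed (10 uM final), compounds pinned in DMSO, FITC-labeled PTAP-motif peptide added (50 nM final); after 20 min binding at room temperature, polarization measured.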
TSHR antagonist = human thyrotropin receptor antagonism. activity change, negative = inhibition, % at 11.5 µM. P16473. AID 504810. TSHR-expressing cells, TSH-stimulated cAMP HTRF, 2 h; stronger effect = lower value. hit rate 0.2% among 330,000;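 active means activity change below a set negative limit, meaning inhibition stronger than a set level, cut at about -70% in these data; inconclusive means activity change between two set negative limits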; further: on the % scale 0 is the no-effect control and ±100 the full control effect
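Read-out is FRET at 665 nm (cryptate excitation 337 nm) from a cryptate-tagged anti-cAMP antibody, competed by cell cAMP against cAMP-d2. Compounds are tested on freshly harvested TSHR cells challenged with 4nM TSH (EC80) for 2 hours at 37 deg C.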
* = called active by the depositor; ? = inconclusive; . = no result given; [ ] = remark or other dose. Unless noted, the call rests on the fitted dose curve; in most records, active means well fitted curve in the direction sought with a large enough effect; inconclusive means small, poorly fitted or top-dose-only effect, or another doubt; inactive means no such curve, though single readings can be large; an effect the other way counts as inactive or inconclusive.

SMILES	S-ASM inh	Anesthetic bind	BRCA1 expr up	PTAP TSG101 blk	TSHR antagonist
CCOC(=O)c1sc(NC(=O)CSc2nccc(C)n2)c(C#N)c1C	-1%	-5%	3%	0%	-10
CCOc1ccc(-c2cn(-c3ccc(OC)cc3)c(SC)n2)cc1	-10%	27%	11µM*	-7%	-14
COc1cccc(NC(=O)c2ccccc2)c1	0%	.	8.9µM*	.	2
O=C(CCN1CCN(CCO)CC1)Nc1ccc(OCc2ccccc2)cc1	0%	?	12%	-1%	.
CCn1c(SCC(=O)c2ccccc2)nnc1-c1cnccn1	-2%	6%	10µM*	-1%	-2
O=C(Nc1ccccc1)Nc1cccc(C(F)(F)F)c1	-3%	-9%	30%	-3%	-14
COc1ccc(-c2nnc(SCc3ccccc3F)o2)cc1	-3%	-10%	?	2%	-2
S=C(NCCc1ccccc1)N1CCN(C(=S)NCCc2ccccc2)CC1	1%	.	16%	-1%	13
O=C(Oc1ccc(C(=S)N2CCCCC2)cc1)c1ccccc1F	5%	-11%	16%	-5%	3
Cc1ccc(SCC(CC(C)C)N2CCN(C)CCC2=O)cc1 (stereo not given)	.	-2%	.	.	.
O=C(COc1ccc(Cl)cc1Cl)NC(=S)Nc1ccccc1C(=O)O	.	-6%	.	.	-1
COc1ccc(C(=O)CSc2nccn2C)cc1	-2%	-8%	8.9µM*	-2%	-12
Cn1c(SCC(=O)c2ccccc2)nnc1-c1cnccn1	-1%	-16%	59%	-3%	10
COc1cc2nc(N3CCOCC3)nc(NC(C)C)c2cc1OC	.	.	1%	.	.
O=C(NCc1ccccn1)c1ccc(N2CCCC2=O)cc1	3%	-3%	13µM*	-10%	4
O=[N+]([O-])c1ccc(N2CCc3ccccc3C2)nc1	-7%	?	11µM*	-1%	-24
COc1ccc(-c2cc(-c3ccccc3)c(C#N)c(S(C)=O)n2)cc1 (stereo not given)	176%	7%	-60%	-4%	-43
CCOc1ccc(N2C(=O)S/C(=C\c3cccn3C)C2=O)cc1	0%	-8%	76%	6%	-23
O=C(O)c1ccc(/C=N/N2CCN(c3ccccc3)CC2)cc1	-3%	-1%	4.5µM*	1%	-9
COC(=O)/C(=C\C(=O)c1ccccc1)Nc1cccc(C(F)(F)F)c1	0%	-13%	10µM*	1%	-5
Cc1cc(NC(C)c2ccccc2)n2ncc(-c3ccccc3)c2n1 (stereo not given)	10%	87%	6.3µM*	-3%	-11
O=C(/C=C/c1ccc(/C=C/C(=O)Nc2ccc(C3=NCCN3)cc2)cc1)Nc1ccc(C2=NCCN2)cc1	.	44%	.	.	.
O=C1CC(c2ccco2)Cc2[nH]c(=O)c(C(=O)Nc3ccccc3)cc21 (stereo not given)	.	.	-8%	.	.
N#C/C(=C(/O)CN1CCCCC1)c1nc(-c2ccc(Cl)cc2)cs1	7%	-12%	7.1µM*	-9%	-12
N/C(=N\O)c1ccc(N2CCN(c3ncccc3C(F)(F)F)CC2)nc1	-1%	-9%	3.5µM*	-14%	-2
CCN(CC)C(=O)Cn1cc(S(=O)(=O)CC(=O)Nc2ccc3c(c2)OCCO3)c2ccccc21	0%	-14%	11µM*	0%	-4
